Hit rate of the full screen: of about 310,000 compounds, about 14,000 (4.5%) showed an effect of 50% or more. The effect is printed as a negative number. The entries come from a sample that favours strong results as a whole.
These molecules were tested against human ether-à-go-go-related gene (hERG) potassium channel (human, UniProt Q12809) (assay: primary screen, population patch clamp on CHO cells stably expressing hERG; higher = less effect of the substance).
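Further: peak tail current of the secondary pulse compared with the same well before compound.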

Chain of human ether-à-go-go-related gene (hERG) potassium channel (Q12809 whole entry, looked up): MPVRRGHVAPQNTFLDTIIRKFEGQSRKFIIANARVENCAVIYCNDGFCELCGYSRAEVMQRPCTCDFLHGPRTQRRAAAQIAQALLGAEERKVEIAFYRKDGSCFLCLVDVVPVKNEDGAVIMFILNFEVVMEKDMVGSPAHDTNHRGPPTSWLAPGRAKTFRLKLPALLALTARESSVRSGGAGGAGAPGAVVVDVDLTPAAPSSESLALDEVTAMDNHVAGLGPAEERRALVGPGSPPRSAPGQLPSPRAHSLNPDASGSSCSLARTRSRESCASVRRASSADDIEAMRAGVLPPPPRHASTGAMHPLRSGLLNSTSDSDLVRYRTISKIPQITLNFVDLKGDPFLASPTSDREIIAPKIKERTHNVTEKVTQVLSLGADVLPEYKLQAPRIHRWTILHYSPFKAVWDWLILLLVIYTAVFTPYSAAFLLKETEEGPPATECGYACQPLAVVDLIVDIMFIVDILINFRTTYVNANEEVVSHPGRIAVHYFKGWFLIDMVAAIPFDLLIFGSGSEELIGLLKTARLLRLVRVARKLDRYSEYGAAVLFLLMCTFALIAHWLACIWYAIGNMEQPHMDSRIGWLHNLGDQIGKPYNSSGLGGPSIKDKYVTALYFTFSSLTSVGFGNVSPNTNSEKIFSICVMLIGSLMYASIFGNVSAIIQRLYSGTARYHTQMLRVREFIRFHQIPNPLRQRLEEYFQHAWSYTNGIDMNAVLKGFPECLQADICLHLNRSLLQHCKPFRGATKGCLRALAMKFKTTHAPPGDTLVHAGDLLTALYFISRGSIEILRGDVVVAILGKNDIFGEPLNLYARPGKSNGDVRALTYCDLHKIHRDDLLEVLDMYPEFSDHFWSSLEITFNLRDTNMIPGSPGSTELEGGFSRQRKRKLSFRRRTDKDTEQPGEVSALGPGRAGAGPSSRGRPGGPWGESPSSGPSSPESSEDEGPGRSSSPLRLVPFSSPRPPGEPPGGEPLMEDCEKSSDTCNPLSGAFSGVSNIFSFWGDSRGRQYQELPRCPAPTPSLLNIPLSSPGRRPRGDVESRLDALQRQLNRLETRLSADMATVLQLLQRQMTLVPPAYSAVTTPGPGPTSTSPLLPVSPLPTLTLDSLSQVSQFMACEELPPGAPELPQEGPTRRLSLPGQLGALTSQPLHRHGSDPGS

Going from `O=c1oc2ccccc2c(O)c1C=Nc1cccnc1` to `Cc1cccc(C)c1NC(=O)C(NC=O)c1ccccc1` (stereo not shown), the “hERG current change (%, negative = inhibition) at 10uM” value falls from 12.2% to -64.1%.

Compared with `C#Cc1ccc(CN2CCCC(C(=O)Nc3ccccc3Oc3cccnc3)C2)cc1` (stereo not shown), `O=C(Nc1ccccc1Oc1cccnc1)C1CCCN(Cc2ccc(F)cc2)C1` (stereo not shown) is higher in “hERG current change (%, negative = inhibition) at 10uM” value: -58.5% for the first, -36.2% for the second.

Compared with `O=C(Nc1ccccc1Oc1cccnc1)C1CCCN(Cc2ccccc2O)C1` (stereo not shown), `Cc1ccccc1CN1CCCC(C(=O)Nc2ccccc2Oc2cccnc2)C1` (stereo not shown) is higher in “hERG current change (%, negative = inhibition) at 10uM” value: -57.2% for the first, 0.0346% for the second.

First: O=C(Nc1ccccc1Oc1cccnc1)C1CCCN(Cc2cccc(Cl)c2)C1 (stereo not shown)
Second: Cc1cccc(CN2CCCC(C(=O)Nc3ccccc3Oc3cccnc3)C2)c1 (stereo not shown)
The “hERG current change (%, negative = inhibition) at 10uM” value of the first is higher: -30.2% for the first, -43.9% for the second.

First: CCN1CCN(CC(O)COc2ccc3c(C)cc(=O)oc3c2)CC1.Cl (stereo not shown)
Second: CCCCn1c(C)c(C(=O)O)c2cc(OC)ccc21
The “hERG current change (%, negative = inhibition) at 10uM” value of the first is lower: -0.83% for the first, 1.59% for the second.

Going from `O=C(CSCC(=O)N1CCOCC1)Nc1ccccc1` to `Cc1cc(S(=O)(=O)NCCN2CCOCC2)ccc1Cl`, the “hERG current change (%, negative = inhibition) at 10uM” value rises from -0.115% to 21.3%.

Compared with `O=C(NC1CCS(=O)(=O)C1)c1ccc2c(c1)OCO2` (stereo not shown), `Cc1ccc(C(=O)NCC(c2ccco2)N2CCc3ccccc32)cc1C` (stereo not shown) is lower in “hERG current change (%, negative = inhibition) at 10uM” value: 13% for the first, -60.1% for the second.

Going from `Cc1nc2ccc(NC(=O)c3ccc(Cl)c(S(=O)(=O)N(C)c4ccccc4)c3)cc2s1` to `Cc1ccnc(NC(=O)CNC(=O)c2ccc3ccccc3c2)c1`, the “hERG current change (%, negative = inhibition) at 10uM” value falls from 10.3% to -12.5%.

First: Cc1cccc(C)c1NC(=O)C(NC=O)c1ccc(N(C)C)cc1 (stereo not shown)
Second: Cc1cccc(C)c1NC(=O)C(NC=O)c1ccc(Cl)cc1 (stereo not shown)
The “hERG current change (%, negative = inhibition) at 10uM” value of the first is lower: -11.1% for the first, 0.758% for the second.

Going from `COc1cc2c(=O)n(Cc3ccco3)c(=O)n(CC(=O)c3ccc(Br)cc3)c2cc1OC` to `COc1ccc(CCNC(=O)Cn2cnc3c(cnn3-c3ccccc3Cl)c2=O)cc1OC`, the “hERG current change (%, negative = inhibition) at 10uM” value rises from -3.02% to -1.24%.

First: Cc1cccc(C(=O)NCC(c2ccco2)N2CCc3ccccc32)c1 (stereo not shown)
Second: Cc1ccc(C(=O)NCC(c2ccco2)N2CCc3ccccc32)cc1 (stereo not shown)
The “hERG current change (%, negative = inhibition) at 10uM” value of the first is lower: -25.6% for the first, -13% for the second.

Compared with `COc1ccc(CCC(=O)NCC(c2ccco2)N2CCc3ccccc32)cc1` (stereo not shown), `O=C(CCc1ccccc1)NCC(c1ccco1)N1CCc2ccccc21` (stereo not shown) is lower in “hERG current change (%, negative = inhibition) at 10uM” value: -44.2% for the first, -56.2% for the second.

First: O=C(NCC(c1ccco1)N1CCc2ccccc21)c1ccccc1Cl (stereo not shown)
Second: O=C(NCC(c1ccco1)N1CCc2ccccc21)c1ccccc1F (stereo not shown)
The “hERG current change (%, negative = inhibition) at 10uM” value of the first is lower: -60.2% for the first, -19.8% for the second.

First: O=C(NCC(c1ccco1)N1CCc2ccccc21)c1ccccc1 (stereo not shown)
Second: Cc1ccccc1C(=O)NCC(c1ccco1)N1CCc2ccccc21 (stereo not shown)
The “hERG current change (%, negative = inhibition) at 10uM” value of the first is higher: -3.78% for the first, -55.7% for the second.

Going from `O=C(NCC(c1ccco1)N1CCc2ccccc21)c1ccccc1Br` (stereo not shown) to `COc1ccccc1C(=O)NCC(c1ccco1)N1CCc2ccccc21` (stereo not shown), the “hERG current change (%, negative = inhibition) at 10uM” value rises from -29.3% to -6.41%.

Going from `O=C(NCC(c1ccco1)N1CCc2ccccc21)c1c(F)cccc1F` (stereo not shown) to `CC(Oc1ccc(Cl)cc1)c1ccnn1S(=O)(=O)c1ccccc1` (stereo not shown), the “hERG current change (%, negative = inhibition) at 10uM” value rises from -7.53% to 5.02%.

Going from `O=C(C[n+]1ccc(/C=N/O)cc1)N(Cc1ccccc1)Cc1ccccc1.[Cl-]` to `CCOC(=O)c1c(-c2ccccc2)c2cc(OC)ccc2n1CCCN(C)C.Cl`, the “hERG current change (%, negative = inhibition) at 10uM” value falls from 0.798% to -72.4%.

Going from `CC(=C/C(=O)O)/C(=C/c1ccccc1)C(=O)O` to `Cc1occc1C(=O)n1nnc2ccccc21`, the “hERG current change (%, negative = inhibition) at 10uM” value falls from 15.6% to -7.48%.

Compared with `Cc1sc2ncn(CC(=O)NCCCN3CC(C)CC(C)C3)c(=O)c2c1S(=O)(=O)N1CC(C)CC(C)C1` (stereo not shown), `Cn1cc(S(=O)(=O)N2CCCC2)cc1C(=O)NCc1ccc(Cl)cc1` is higher in “hERG current change (%, negative = inhibition) at 10uM” value: -32.1% for the first, 2.02% for the second.

Going from `O=C(NCC(c1cccnc1)N1CCOCC1)C1CCCCC1` (stereo not shown) to `CCN(CC)C(=O)c1ccc2c(=O)n(CCOC)c(=S)[nH]c2c1`, the “hERG current change (%, negative = inhibition) at 10uM” value falls from 5% to -7.02%.

Going from `COc1ccc2c(c1)c(C(=O)OCCN(C)C)c(C)n2C.Cl` to `COc1ccc2nc(NC(C)=O)sc2c1`, the “hERG current change (%, negative = inhibition) at 10uM” value falls from -1.4% to -4.83%.

For `Cc1ccc(OCC(=O)N/N=C/C=C/c2ccco2)cc1`, the “hERG current change (%, negative = inhibition) at 10uM” value was -45.9%.

Reference: publication PMC4336329 (PLoS ONE, 2015)
